According to PubChem BioAssay (NCATS):
Records with an inconclusive call do not appear. Active and inactive are the calls of the source. Unless noted, the call rests on the fitted dose curve; in most records, active means well fitted curve in the direction sought with a large enough effect; inconclusive means small, poorly fitted or top-dose-only effect, or another doubt; inactive means no such curve, though single readings can be large; an effect the other way counts as inactive or inconclusive.

How the values were obtained:
[1] = qHTS profiling for inhibitors of Plasmodium falciparum (DD2) proliferation (AID 743323; call rule not given here); details: lower = more inhibition; at 28.7 µM (top of the series)
Outline: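 Parasite proliferation measured via DNA-dye fluorescence, as uninfected erythrocytes lack DNA. Cultures at 0.3% parasitemia and 2.5% hematocrit incubated 72 h with compound; signal scaled between vehicle and 0.29 uM artemisinin wells.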

[2] = qHTS profiling for inhibitors of Plasmodium falciparum (HB3) proliferation (AID 743324); details: Plasmodium falciparum HB3 blood-stage proliferation; at 28.7 µM (top of the series);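 further: 100% = DMSO vehicle wells and 0% = artemisinin-treated control wells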
Outline: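 P. falciparum HB3 grown in erythrocytes (0.3% parasitemia, 2.5% hematocrit final) with compound for 72 h at 37 C, 5% CO2. Parasite DNA detected by SYBR Green after saponin/triton lysis overnight; normalized to 0.29 uM artemisinin and DMSO.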

[3] = system: 7G8; experiment: qHTS profiling for inhibitors of Plasmodium falciparum proliferation (AID 504749); further: potency means the concentration at half of the fitted maximal effect; nearly all actives have a fitted effect of over 60% in size; details: P. falciparum in erythrocytes, SYBR Green DNA, 72 h; series mostly up to 28.7 µM
Outline: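 Infected RBCs, 0.3% parasitemia/2.5% Hct final; cpd 72 h, 37 C, 5% CO2; lysis buffer with saponin/triton/SYBR Green I, o/n RT dark; FI 485/535; norm. to artemisinin (0.29 uM) and DMSO.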

[4] = biological target: Rap guanine nucleotide exchange factor 4 (Homo sapiens) (UniProt Q8WZA2); experiment: Confirmatory qHTS for antagonist of cAMP-regulated guanine nucleotide exchange factor 4 (EPAC2) (AID 1645885); further: on the % scale 0 is the no-effect control and ±100 the full control effect; nearly all actives have a fitted effect of over 25% in size
Chain of Rap guanine nucleotide exchange factor 4 (Homo sapiens) (Q8WZA2 whole entry, looked up): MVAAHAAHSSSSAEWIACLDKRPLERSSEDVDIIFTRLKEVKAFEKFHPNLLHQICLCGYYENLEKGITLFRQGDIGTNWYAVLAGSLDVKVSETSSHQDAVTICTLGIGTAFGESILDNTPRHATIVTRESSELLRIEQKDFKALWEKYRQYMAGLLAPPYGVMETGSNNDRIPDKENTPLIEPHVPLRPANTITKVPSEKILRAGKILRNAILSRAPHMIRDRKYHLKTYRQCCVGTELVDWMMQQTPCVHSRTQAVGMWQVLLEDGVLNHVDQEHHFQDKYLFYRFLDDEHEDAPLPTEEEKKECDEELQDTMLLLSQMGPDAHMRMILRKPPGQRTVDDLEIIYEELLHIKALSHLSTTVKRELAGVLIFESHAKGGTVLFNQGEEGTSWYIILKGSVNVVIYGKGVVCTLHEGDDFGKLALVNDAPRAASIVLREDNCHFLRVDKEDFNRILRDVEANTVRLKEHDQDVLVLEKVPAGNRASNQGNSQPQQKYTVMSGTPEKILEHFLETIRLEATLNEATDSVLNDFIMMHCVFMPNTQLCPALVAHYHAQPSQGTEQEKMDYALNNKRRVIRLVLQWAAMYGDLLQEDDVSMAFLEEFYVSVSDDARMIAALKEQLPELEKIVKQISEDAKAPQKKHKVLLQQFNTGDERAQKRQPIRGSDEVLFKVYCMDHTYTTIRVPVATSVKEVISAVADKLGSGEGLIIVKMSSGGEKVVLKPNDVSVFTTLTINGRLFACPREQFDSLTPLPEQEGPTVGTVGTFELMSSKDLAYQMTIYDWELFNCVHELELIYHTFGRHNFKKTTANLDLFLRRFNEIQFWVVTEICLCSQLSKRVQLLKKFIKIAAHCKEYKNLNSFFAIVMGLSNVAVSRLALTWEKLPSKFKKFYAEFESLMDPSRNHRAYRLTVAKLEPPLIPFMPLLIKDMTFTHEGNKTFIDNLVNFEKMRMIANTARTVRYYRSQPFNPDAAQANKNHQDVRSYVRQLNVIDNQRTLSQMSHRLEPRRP

[5] = Confirmatory screen GU Rhodamine qHTS for Zika virus inhibitors qHTS (AID 1347157);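 further: plate controls were no-inhibitor wells for no effect and no-enzyme wells for full effect; nearly all actives have a fitted effect of over 70% in size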
Outline: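 A qHTS format was used, with compound concentrations ranging up to 114 microM. Each compound was preincubated with 25 nM NS2B-NS3 protease, and the substrate was then added at 1.5 microM. Curves were fitted with a 4-parameter Hill model.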

[6] = biological target: Lysosomal acid glucosylceramidase (Homo sapiens) (UniProt P04062); experiment: Glucocerebrosidase-p2 (AID 348; in the data active means potency below about 10 µM; further: potency means the concentration at half of the fitted maximal effect); details: purified GBA, blue fluorogenic substrate, 40 min
Chain of Lysosomal acid glucosylceramidase (Homo sapiens) (P04062 whole entry, looked up): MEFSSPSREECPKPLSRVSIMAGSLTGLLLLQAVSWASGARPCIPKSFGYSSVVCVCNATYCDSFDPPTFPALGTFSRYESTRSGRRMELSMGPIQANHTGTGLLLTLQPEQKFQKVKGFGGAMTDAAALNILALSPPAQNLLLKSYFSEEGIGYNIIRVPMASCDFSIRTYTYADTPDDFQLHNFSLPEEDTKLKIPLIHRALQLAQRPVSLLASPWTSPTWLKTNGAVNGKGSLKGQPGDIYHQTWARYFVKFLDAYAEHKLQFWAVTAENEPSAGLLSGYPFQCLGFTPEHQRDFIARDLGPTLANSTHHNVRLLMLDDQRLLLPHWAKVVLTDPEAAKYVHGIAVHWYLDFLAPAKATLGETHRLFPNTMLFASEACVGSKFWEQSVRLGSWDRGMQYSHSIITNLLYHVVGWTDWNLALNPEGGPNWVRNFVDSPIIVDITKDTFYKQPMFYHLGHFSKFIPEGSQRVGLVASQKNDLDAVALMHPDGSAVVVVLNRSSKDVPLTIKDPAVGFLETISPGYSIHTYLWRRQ
Outline: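 Compounds titrated from 0.6 nM upwards against 0.2 nM enzyme in pH 5.9 citric acid/KH2PO4, taurocholate, tween-20; blue fluorogenic substrate 80 uM, 40 min room temperature, stopped and read Ex 365/Em 440 for AC50.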

[7] = qHTS Assay for Identification of Small Molecule Agonists for Hypoxia Response Element Signaling Pathway (AID 914; active means well fitted activation curve with a large enough effect in the signal ratio, with a control signal flat, not every such curve was filed as active; the % refers to the signal ratio; further: % of control where 0% means no effect); details: ME-180 (cervical carcinoma) HRE-bla reporter, beta-lactamase ratio, CoCl2, 17 h; activation: stronger effect = higher value
Outline: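 qHTS titration; ME-180 HRE-bla cells; EC50 CoCl2 co-treatment, 17 h at 37 degrees Celsius; CCF4 dye, ex 405nm, em 460nm and 530nm; %Activity from ratio; AC50.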

[8] = qHTS Assay for Identification of Small Molecule Antagonists for Thrombopoietin (TPO) Signaling Pathway (AID 918); details: TPO-dependent cell signaling reporter, antagonist mode; further: potency means the concentration at half of the fitted maximal effect; nearly all actives have a fitted effect of over 60% in size
Outline: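 Ba/F3 (murine, hTPO-R, GPIIb-luc reporter); overnight IL-3 withdrawal; cpd + TPO 26 pM final (EC50); 24 h 37 C/5% CO2; Steadylite luminescence after 10 min RT.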

CCCCC[C@H]1C(=O)O[C@H](C)[C@H](NC(=O)c2cccc(NC=O)c2O)C(=O)O[C@@H](C)[C@@H]1OC(=O)CC(C)C
activity, percent of control [1]: 8.53% | remaining proliferation (% of control), lower = more inhibition [2]: 6.18%

CC(C)[C@@]1(NC(=O)[C@H]2CC3c4cccc5[nH]cc(c45)C[C@H]3N(C)C2)O[C@@]2(O)C3CCCN3C(=O)[C@@H](Cc3ccccc3)N2C1=O (stereo partly drawn)
Potency [3]: 0.199 µM (active)

C(=C/c1ccccc1)/CN1CCN(CCOC(c2ccccc2)c2ccccc2)CC1
Potency [4]: inactive

O=C(O)c1ccccc1-c1c2cc(Br)c(=O)cc-2oc2[c]([Hg])c(O)c(Br)cc12
Potency [5]: inactive

O=C1C2CCN(CC2)C1(CO)CO
Potency [6]: > 11.4 µM (inactive)

CNCCc1c[nH]c2ccccc12
activation [7]: -14% (inactive)

CC(C)[C@@]1(NC(=O)[C@@H]2C[C@H]3c4cccc5[nH]cc(c45)C[C@@H]3N(C)C2)O[C@@]2(O)[C@H]3CCCN3C(=O)[C@H](Cc3ccccc3)N2C1=O
Potency [8]: 10 µM (active)
